Test results reported in ChEMBL document CHEMBL3988442, “University of Dundee, Small-Polar-MMV Screening Library” (2021).
Hit rate of the full screen: of about 48,000 compounds, about 13,000 (27%) showed an effect of 50% or more. The list shows a part of the results.

System: Wolbachia pipientis
Test: Anti-Wolbachia Cell-Based Screen
Type: functional
Set-up: scale not given: in the data most compounds retested in dose-response had high values
Settings: 5 µM

Compound | Percent Effect
CNC(=O)c1[nH]nc2ccc(I)cc12 | 8.904%
CNC(=O)C1CCCCN1C(=O)c1sc(-c2ccc(C)o2)nc1C (centres undefined) | 8.745%
COc1ccc(C(=O)N2CCCCC2c2nc(C)cs2)nn1 (centres undefined) | -5.655%
OC1COCCN(Cc2cccc(N3CCOCC3)c2)C1 (centres undefined) | -7.923%
COc1ccc(-n2nnc(C(=O)NCC3CCCCC3)n2)cc1 | -6.383%
CN(C)c1cncc(-c2ccnc3c2ccn3C)n1 | -34.59%
CCN(Cc1noc(C2CCC2)n1)C(=O)CCc1cc2n(n1)CCNC2 | -16.19%
CC(C)c1nccc(CN(C)Cc2cccc(-n3cccn3)c2)n1 | 104.6%
O=C([C@H]1COC[C@H]2CN(CC3CCC3)C[C@H]21)N1CCOCC1 | -17.46%
c1ccc(-c2nc(CN3CCCC(Cn4cncn4)C3)no2)cc1 (centres undefined) | -1.614%
CC(C)CN1CCCn2nc(CNC(=O)CN3CCOC3=O)cc2C1 | 1.752%
Cc1cc(Nc2nc(C)cc(C)n2)cc(C2CCCN2)n1 (centres undefined) | 104%
Cc1nnc(N2CCCC3(CN(c4ccccn4)CCO3)C2)o1.O=C(O)C(F)(F)F (centres undefined) | 102.3%
Fc1ccc(CNCC2Cn3nncc3CO2)cc1.O=C(O)C(F)(F)F (centres undefined) | 10.26%
COc1ccc(C2=C(C)C(N3CCc4ccccc43)=NS2(=O)=O)cc1 | 41.03%
CN(C)CCCNC(=O)c1ccc(Cl)cc1Cl | 119%
O=C(Cc1ccc2c(c1)CCCC2)N[C@@H]1CC[C@@H](n2ccnc2)[C@@H]1O | 128.7%
CCc1nnc(CN2CCC(C3CCCCCN3C(C)=O)CC2)o1.Cl (centres undefined) | 2.52%
CC(O)c1cn(CC2CCN(C(=O)c3cscn3)CC2)nn1 (centres undefined) | -31.81%
Cn1ccnc1CN1CCC(F)(F)C2(CCN(c3cnccn3)C2)C1.O=C(O)C(F)(F)F (centres undefined) | 108.4%
COc1ccccc1C(=O)N1CC(Cc2nccc3ccn(C)c23)C1 | -2.36%
CCCNc1ncc(C2CC(=O)NCc3nc4ccccn4c32)cn1 (centres undefined) | 19.88%
CC(C)(CNC(=O)c1ccc(Cl)o1)NC(=O)OC(C)(C)C | -6.326%
O=C(NCc1ccco1)Nc1cccc(S(=O)(=O)C(F)F)c1 | 12.8%
CNS(=O)(=O)c1cccc(CNCc2ccsc2)c1 | 4.811%

Compound | Percent Effect
COC(=O)NCC(=O)NCC(C)(C)c1cccc(Br)c1 | -15.07%
CC(NC(=O)Cn1cccn1)c1ccc2c(c1)OCCO2 (centres undefined) | 96.81%
Cc1ccccc1Cc1nc(CSc2nnc(N)n2C2CC2)no1 | 8.42%
CC(C)c1cc(N2CCC(C(C)N3CCCC3)CC2)n2nccc2n1 (centres undefined) | -4.218%
Cc1cc(CS(=O)(=O)CC(=O)N2c3ccccc3CC2C)no1 (centres undefined) | 4.378%
CCOCC1c2c(ncn2C(C)C)CCN1C(=O)C1CC1 (centres undefined) | 9.389%
CC(C)c1ccc(OCCC(=O)N2CCC(CC(N)=O)CC2)cc1 | -11.97%
O=C1CCCN1Cc1noc(-c2ccc(Cl)cc2)n1 | 123.5%
CCN(CC)Cc1cc(=O)n2c(n1)CN(C(=O)c1ccnnc1)CCC2.O=C(O)C(F)(F)F | 96.84%
CNS(=O)(=O)Cc1cccc(CNCc2ccsc2)c1 | -11.11%
O=C(O)C(F)(F)F.O=C([C@H]1COC[C@H]2CN(C3CCOCC3)C[C@H]21)N1CCCO1 | 2.638%
Cn1ccnc1CN1CCC2(CC1)CN(Cc1cccnc1)C(=O)CO2.O=C(O)C(F)(F)F.O=C(O)C(F)(F)F | -2.822%
O=C(CCn1cncn1)N1CC[C@@H](c2ccc3ccccc3c2)[C@H](O)C1 | 2.781%
O=C(CCn1ccc2ncccc2c1=O)N1CCCC1 | -7.075%
COc1cncc(N2CCN(Cc3ccco3)CC2)n1 | -6.733%
CC(O)CN1CCC(CNCc2ccc(S(C)(=O)=O)cc2)CC1 (centres undefined) | -7.013%
CCOc1cc(CNC(=O)N2CCC(Cc3cnn(C)c3)C2)ccn1 (centres undefined) | 0.1866%
c1cnnc(N[C@@H]2CC[C@@H]3CN(Cc4ccc5cc[nH]c5c4)C[C@@H]32)c1 | 79.05%
Cc1csc(N2CCN(Cc3ccccn3)CC2C)n1 (centres undefined) | 18.1%
CS(=O)(=O)NC[C@@H]1OC[C@H]2CN(Cc3ccsc3)CC[C@H]21.O=C(O)C(F)(F)F | 83.99%
CN(CCCNC(=O)c1ccccc1OCC(N)=O)CC(F)(F)F | 8.203%
CC(NC(=O)CCCOc1cccc(F)c1)c1ccncc1 (centres undefined) | -15.4%
COc1ccccc1-n1nc(CC(C)C)nc1CSc1nnc(N)s1 | 106.5%
CC1CCN(C(=O)[C@@H]2CC[C@@H]3[C@@H](CCN3c3ncc(F)cn3)O2)CC1.O=C(O)C(F)(F)F | -5.679%
CC(C)n1ncc2c1NC(=O)CC21C(=O)Nc2c(Cl)cc(Cl)cc21 (centres undefined) | -10.03%

Compound | Percent Effect
CCOc1ccnc(N2CCN(CCOC)CC2)n1 | -0.8063%
Cc1occc1C(=O)N1CCCN(Cc2cnn(C(C)C)c2)CC1 | -5.086%
CC(C)NC(=O)C1CCC2(CCN(Cc3cnn(C)c3)CC2)C1.O=C(O)C(F)(F)F (centres undefined) | -6.614%
O=C(NCCNc1ncccn1)c1scnc1Cl | 2.928%
CCNC(=O)CCC(=O)N1CCC(Oc2cc(C)ccc2C)CC1 | 108%
Cc1noc(C2CCCN2C(=O)C2CCC2)n1 (centres undefined) | 124.3%
CCc1c(C)nn(CCNC(=O)c2csc(C)n2)c1C | -30.9%
Cc1ccc(-c2cn3c(n2)CO[C@@H](CNCc2nccs2)C3)cc1 | -9.469%
COCc1cc(N2CCN(Cc3ccncc3)CC2)n2nccc2n1 | 2.178%
CCn1cc(Br)c(C(=O)NCc2cccnc2)n1 | 4.447%
CCCc1n[nH]c(C2CN(C(=O)c3cc(F)ccc3OC)CCO2)n1 (centres undefined) | -4.099%
Cn1cccc1C(=O)N1CCC2(CCN2c2ncccn2)C1.O=C(O)C(F)(F)F (centres undefined) | 93.48%
O=C(NC1CC1)C1CN(Cc2ccc3c(c2)OCCO3)CCN1 (centres undefined) | -21.08%
O=C(CCN1CCOC(Cn2cccn2)C1)NC1CCCC1 (centres undefined) | 3.251%
COCCn1c2c(ccc1=O)CCN(C(=O)NC1CC1)CC2 | 105.3%
CN(C(=O)c1cnc(N2CCOCC2)nc1)C1Cc2ccccc2C1 | -2.733%
Cc1cnc(N2CCc3c(c(COc4cncnc4)nn3C)C2)nc1 | 94.36%
COc1cccc(OCC(=O)NS(=O)(=O)c2ccc(C)s2)c1 | 7.75%
CS(=O)(=O)c1cncnc1C1CCCNC1.Cl (centres undefined) | 112%
Cn1ccc(C(=O)Nc2nc(-c3ccc(Cl)cc3)n[nH]2)cc1=O | 5.787%
O=C(CCCc1nc(C2CC2)no1)N1CCCC(c2ccn[nH]2)C1 (centres undefined) | -3.493%
CN(C)c1ncccc1CNC(=O)N(Cc1ccccc1F)C1CC1 | 8.051%
O=C(C1CCCN(CCc2ccc3c(c2)CCO3)C1)N1CCCC1 (centres undefined) | 96.85%
Cc1noc(C)c1C(=O)NCCN1CCOCC1 | 15.76%
Cc1ccc(C)c(CS(=O)(=O)CC(=O)N(C)Cc2cccc(F)c2)c1 | -31.79%

Compound | Percent Effect
CN(CC1CCOC1)c1ncc(Br)cn1 (centres undefined) | 108.2%
O=C(O)CC1CN(S(=O)(=O)c2cccc(F)c2)c2ccccc21 (centres undefined) | -14.9%
CO[C@@H]1CC[C@H]2[C@H]1OCCN2C(=O)COc1ccc(C)cc1 | 102.2%
COc1ccc(C2CCN(C(=O)c3ncccc3OC(C)C)C2)cc1 (centres undefined) | 4.794%
Cn1cc(C2CCCN2CC(=O)N(CCC#N)Cc2ccco2)cn1 (centres undefined) | 0.296%
Cn1nc(C2CC2)c2c1NC(=O)CC2c1ccc(CN2CCCCC2)s1 (centres undefined) | -3.758%
O=C(O)c1cnc(OCC2CC2)c(Cl)c1 | -32.81%
CCOC(=O)c1cnn(-c2cc(C)ccn2)c1N | -12.86%
CCN1CCN(c2ncc(-c3cc(C)no3)c(-c3ccc(C)s3)n2)CC1 | -7.299%
CN(C)c1ncccc1CNC(=O)c1csc(Br)c1 | -2.901%
Cc1nc(CNC2CCc3ncnn3C2)oc1C (centres undefined) | -6.098%
Cc1noc(C(C)N2CCN(Cc3noc(C4CC4)n3)CC2)n1 (centres undefined) | 1.427%
Cc1nc2cc(C3CCN(Cc4ccccc4F)C3)nn2c(O)c1C (centres undefined) | 92.44%
CCOCC(=O)N1CCC2(CC1)COC(COCc1ccccn1)C2.O=C(O)C(F)(F)F (centres undefined) | -4.838%
COc1cc(C2(C(=O)NC3CCC4(CC3)OCCO4)CC2)ccc1C | 0.5256%
Cc1nc(N)ncc1C(=O)N1CCCC1(C)C(=O)N(C)C (centres undefined) | 88.37%
c1csc(-c2noc(CC3CCCO3)n2)c1 (centres undefined) | 5.637%
CN(Cc1ccc(F)cc1)C(=O)CN1CCOC(Cn2cncn2)C1 (centres undefined) | -5.304%
O=C(CCSc1ccccc1)NCC1CCN(Cc2ccsc2)CC1 | 78.72%
Fc1cccc(-n2cc(CN3CCCCC3CCn3ccnc3)cn2)c1 (centres undefined) | -14.22%
Cc1nonc1NC(=O)C1SCCc2ccccc21 (centres undefined) | -22.17%
CO[C@@H]1CCN(S(=O)(=O)c2cccs2)[C@H]1Cc1cccnc1.O=C(O)C(F)(F)F | 5.775%
CS(=O)(=O)NCC1CCCN(C(=O)c2ccc3c(c2)CCCC3)C1 (centres undefined) | 4.156%
CC(C)c1ncc2c(n1)CN(Cc1ccc(C(N)=O)cc1)CC2 | -9.095%
